In all, about 53,000 sequences went through this assay and about 3,700 (7%) were called active. Only a selection was taken, and actives are over-represented in it overall. A number with no mark means an inactive call.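 The calls were made as follows: active = gene knockdowns whose robust z-score for IL-1 alpha signal is at least 2 or at most -2, so actives lie on both sides; inactive = the rest.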

108 sequences from PubChem BioAssay AID1508600 (Functional Genomics Laboratory (NCATS/FGL), 2020) can be followed below.

This assay in a line: Components of the Cytosolic LPS Sensing Pathway: Gene Identification via Genome-wide siRNA Screen.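 Also: robust z of the log signal after scaling to non-targeting control siRNA wells of the plate.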 To be noted: RAW264.7 macrophages, IL-1a HTRF, actives lie on both sides, screened at 100 nM (by protocol), cells primed 5 h with Pam3CSK4 first. In outline: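 RAW264.7; siRNA 100 nM final, RNAiMAX, 48h 37 degrees C; Pam3CSK4 5 h; LipidA + TransIT-TKO 24 h; IL-1a HTRF; CellTiter-Glo viability; robust z vs negative-control median.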
For orientation: In TR-FRET formats the signal depends on donor and acceptor labels being close together.
As to GGACAGUUAAUGUUUCUGUTT against Clptm1l, the z-score was 0.254.
As to GGGAGAUGUCUUACACAUGTT against Fkbp2, the z-score was 1.12.
The same measure for “CCAUGGUUACCGUGUACUATT against Olfr1513”: -0.312; for GGCUCUGAGACACAUCUACTT against Cpt1b: -0.562.
In the case of GGGAUUCGGUGAAGAUUUGTT against Nfe2l1, the z-score is -0.736.
For GGAUAACCCUAAGUUUAUGTT against Clu, the z-score is 0.753.
Turning to GCAGAGAUAAAUUGGAAAGTT against Art2b, the z-score is 0.292.
As to GGAGACCUUCCAGAACACATT against Mesd, the z-score is 2.38 (active).
CCUCACGGCCUUAUAUCUCTT against Fmod: the z-score is -1.8.
For the sequence GGAUCAAAUCAAGAAGAUGTT against Chmp5, the z-score is 0.627.
To GGCCUCAAAUACCAUAACATT against Zfp941 belongs 0.000237; to GGAGAAAGAAAGCAGUUUUTT against 2310067E19Rik, 1.55; to GAGCUGGGAGGUUUCACAGTT against Tspo, -1.42.
With GGCUGGAGCCUCAAAUAUCTT against Rapsn, the z-score is -0.574.
To “GCCCUAAUCUAUGGGACAUTT against Tmem179” belongs 3.06 (active); to GCACAGUAGUUCUUGCAUCTT against Olfr891, 0.13.
On to GGCCAGAAGAUUCCUAAAGTT against Gulp1, for which the z-score was 3.38 (active).
Take GGCUCUAUAUCCAGCAGCATT against Srst: the z-score was -1.1.
Take GGUGCACUUUGAAUCAGGGTT against Uchl4: the z-score is 0.91.
As for GGGACUGUACUCAUUUCUATT against Rnf138rt1, the z-score was -0.67.
The same measure for GCCCAUGACCAGUUCAAGUTT against Actn4: 0.63; for GGAUGUCAGGACAAAACCATT against Olfr1335: -2.51 (active); for GGAAGAGCUUUCUGGAAAUTT against Ndrg2: 0.226.
In the case of GGUGCAGUUUAAGAGAGAATT against Tmcc3, the z-score was -0.224.
As to GGUAUAGUUAAAGUGAGAGTT against Sp8, the z-score was -0.883.
The same measure for GGACACCUGAAGUUAGUUUTT against Ndufaf1: 0.622; for GGUGAUGAAGAGGUUCCCUTT against Fzd4: -0.868.
To CCGAUGACAAUCGGCCCUUTT against Gja8 belongs 0.74; to GGAAAAUCAUGGGAGCCUUTT against Lpo, -0.435; to GGAUGAUCUUGGUGUACACTT against Tmem91, 3.04 (active).
To GCUUUCAAGUGGUUAUGAATT against Nsun6 belongs 0.0136; to GGGAAAGGAUUCAAUUAAGTT against Lratd2, 0.0415.
With GCAUCCCAGAUAUUGAGCATT against Arrdc1, the z-score is 2.52 (active).
Turning to GGUUUGAAAGGAGAAAGAGTT against Col4a6, the z-score is 0.366.
For GCCAACUAGAAAACAACUGTT against Pdzd11, the z-score is 1.6.
On to GGAUCAGACAUGCAAGAGGTT against Xlr5c, for which the z-score is -1.81.
Turning to GGGUUAUGGUAGAUUAUCUTT against Tor4a, the z-score was -0.376.
Consider GGAACAAUUUGAUCCAGCATT against Mbnl2, for which the z-score is -1.67.
On to “GGAACUCCACUUUCUUUUUTT against Ripply3”, for which the z-score is 2.27 (active).
To “GCACUCAAAUGGUAGAUUCTT against Socs6” belongs -0.315.
On to GGACUUGGAGUUUCGUAAATT against Lmnb1, for which the z-score was 2.92 (active).
With GGAUUUGGCUAUAUCAACATT against Rfc2, the z-score was -1.56.
As to CCACAAUUUUUUCUGCCUCTT against Olfr492, the z-score is -0.694.
The same measure for GGUUCGCCCUUGGAAAUGGTT against Dmap1: -0.258; for GGUGGAGAUUGUUUGUAAATT against Lratd1: 1.56; for GCUCAGUUUAUACCAAAAUTT against Api5: -2.31 (active).
In the case of CCUUGUUGUGACAAGCUUUTT against Rchy1, the z-score was -0.362.
As to GGUCGCACAAGGUAUUAUATT against AI661453, the z-score is -0.402.
With CCGUAUUUGGACUGAGCAATT against Chic2, the z-score is 0.63.
Take GGUAAUUAAUUCAAAGCAGTT against St8sia4: the z-score is -0.851.
GGAAGCCACCUUAACAUUATT against Osgin1: the z-score was -0.814.
To CCUGCUCUAUGGCAGAACGTT against Nkx2-4 belongs 0.992.
Turning to CGACCUACUUGGGAUGAUGTT against Pea15b, the z-score was 0.683.
As to GGUGACAACACUUGUCAACTT against Ctnna2, the z-score was -0.551.
For GGCUUACCUACAACAAGUUTT against Ccnt1, the z-score was -2.07 (active).
To GCAGAUGCUUCGGUGAAAATT against Defb15 belongs 0.998; to GGUCAAUGAACCAUCCCACTT against Padi6, -0.983; to GGUGGACAUUCCUAAGAUUTT against Ago1, -0.97.
As to GGAAGAUCCGCUUCAACGUTT against Mab21l4, the z-score is 1.2.
The same measure for GGAGCUACCUCUGGAUACATT against Tmem269: 1.28; for GGACUUCUUCUUGUACAACTT against Capn3: 1.03; for GGACCACUCCAAGAGUUCUTT against Ncapd3: 2.88 (active).
To GGACAUGAAAGAAACGGUGTT against Bbc3 belongs -0.282; to CCGAACAGAGGAAGAAGGCTT against Olfr816, 0.281; to GGGAGUUCUCUAAAUGCUUTT against Olfr482, 1.52.
For GGGAAAAGUGACUAGGCUUTT against Ngb, the z-score is -0.331.
For GGUUUUAGGACACCUGGUUTT against Gys1, the z-score is 2.13 (active).
On to CGACGAACCUGAGUAUAUUTT against Canx, for which the z-score is -0.0578.
Consider GCUAUCCUCAAUUGCACACTT against Atxn3, for which the z-score was 1.49.
Regarding CCGAGGACUAUUUGAAACGTT against Mrtfa, the z-score is -1.46.
The same measure for GGUUCAGAAGUUUGGGAGATT against Mrpl48: 0.615; for GCAAGCACGUCAGAAUCUCTT against Pln: 2.32 (active); for CGUUCAUAUAGAGAACUGUTT against Naip1: 0.699.
Consider CCCACCUAGGUUCAUCCCATT against Fat1, for which the z-score was -1.4.
In the case of GGUGACAAUAAAUUUGGAUTT against Tmem143, the z-score was 1.09.
For the sequence GGUGUUAGGAAGUCACAUUTT against Tas2r109, the z-score is -1.28.
For the sequence GGAUUAUGGACCUCUUGGUTT against 4930595M18Rik, the z-score is 0.554.
As for CGACGAAGAUAUUUACAGUTT against Vav1, the z-score is 0.504.
For the sequence GGAGAUUUCUUCCAUGGUCTT against Hspa2, the z-score is 0.445.
For GCUUCUGCUUGUUCGCUAGTT against Usp17ld, the z-score is 2.7 (active).
In the case of GCACUACACCUCCAGUUCGTT against Gne, the z-score was 0.164.
With CCGUAUUGUCACUUGUGGGTT against Arpc1a, the z-score is 0.479.
In the case of GGCAUUGUGAAAUCCUAUUTT against Lhx5, the z-score was -1.31.
In the case of CGGGCUCAGGUAAAACUCUTT against Ddx31, the z-score was -0.217.
For the sequence GGACAUGUUUGUGUUAAAGTT against Ctnna1, the z-score is 0.187.
The same measure for GCUUGGACUGGAGUGAAGCTT against Map6d1: -2.4 (active); for CGAUCACCUUAGUAAAUACTT against Ykt6: 0.233.
For GCAUAAAGCACCCGGAGAGTT against Zbtb32, the z-score is -1.53.
To GGAGUAGCAGAGCUUCUGGTT against S100a8 belongs 0.642.
To GGCCAAAGUGGUGUGUUUCTT against Mta1 belongs 2.46 (active); to GCAUAGCAAUGAAAAUCUATT against Lrit2, 1.06.
For the sequence GGAAAUGCCAUAGUCCUAUTT against Mrgprb5, the z-score is -2.54 (active).
For CCAGACAUGAAACUUGUAUTT against Mms19, the z-score was -0.165.
On to GUGAAGAAAGCACUGUUGATT against Olfr978, for which the z-score was 0.387.
To GGAAGAGAUGAAGAAAAUGTT against Cetn1 belongs -1.01.
As to CCUUCAAUCUUUCUUUCUGTT against Olfr1465, the z-score was -0.635.
For the sequence CCCUAAGUAUAGGAUCGGATT against Macroh2a1, the z-score is -1.07.
To GGCGAAAACGGUAAAGCCUTT against H1f4 belongs 0.448; to GGAACAGCCUAUGUGGUCUTT against Sf3b6, -2.17 (active); to GGGAUUUGUAUGAUGAUAATT against Sf3a3, -1.79.
With GGAUGCAGUACGAAAUUCUTT against Psmd1, the z-score was -2.93 (active).
Turning to GGUUGACUAUACUGAAAAGTT against Prrc2a, the z-score is -0.606.
The same measure for GGAAGGACCAAAGCUUUCUTT against Olfr1123: 0.982; for GGCUCCUAACUCACUGGGATT against Ormdl1: 0.0548; for GCUACCUGCGACAAGAAAUTT against Defb23: -0.79.
In the case of GGGUCCAUGAACUCAAGAUTT against Rrnad1, the z-score was 0.473.
Take CGUGAUUUCAUGCUGUGGCTT against Tal2: the z-score was -2.19 (active).
Consider CCGUCGUACACAAUCUUACTT against Fgfr4, for which the z-score is -0.512.
